From PubChem BioAssay (EPA / NIEHS) come the findings set out here.

Molecules are shown by their SMILES. The source made the active and inactive calls. The calls were made as follows: active = hit-call score of the fitted dose curve at least 0.9, where 1 is the maximum; inactive = score below 0.9.

This test in a line: ATG_M_06_CIS: Attagene CIS-FACTORIAL HepG2 Assay for M06 Transcription Factor (Internal Marker) (AID 2282950). To be noted: HepG2 Attagene CIS-FACTORIAL M06 internal marker reporter; actives raise or lower the signal. The protocol:
ATG_CIS is a cell-based, multiplexed-readout assay that uses HepG2, a human liver cell line, with measurements taken at 24 hours after chemical dosing in a 24-well plate.ATG_M_06_CIS is one of 52 assay component(s) measured or calculated from the ATG_CIS assay. It is designed to make measurements of mRNA induction, a form of inducible reporter, as detected with fluorescence intensity signals by Reverse transcription polymerase chain reaction (RT-PCR) and Capillary electrophoresis technology.Data from the assay component ATG_M_06_CIS was analyzed into 1 assay endpoint. This assay endpoint, ATG_M_06_CIS, was analyzed with bidirectional fitting relative to DMSO as the negative control and baseline of activity. Using a type of inducible reporter, measures of mRNA for gain or loss-of-signal activity can be used to understand the background control at the transcription factor-level as they relate to the gene . Furthermore, this assay endpoint can be referred to as a secondary readout, because this assay has produced multiple assay endpoints where this one serves a background control function. To generalize the intended target to other relatable targets, this assay endpoint is annotated to the background measurement intended target family, where the subfamily is internal marker.
Human liver HepG2 cells are transiently transfected with multiple reporter transcription units (MRTUs) in 6-well plates using FuGene 6 reagent (Roche; 3 ml FuGene/1 mg DNA). The MRTU constructs are regulated by a cis-regulating element (promoter). […] A major difference between the CIS and TRANS system is that in CIS activities of endogenous TFs are measured, whereas the TRANS assay evaluates changes in activities of exogenous, chimeric NR-Gal4 proteins. […] At the end of 24 hour incubation, total RNA was isolated using TriZol reagent (Invitrogen). The isolated RNA is then reverse-transcribed using oligo(dT) primer and Mo-MLV reverse transcriptase (Invitrogen) with DNAse I (Ambion) treatment for 30 min. The one-tenth of the produced cDNA was amplified by PCR using Taq DNA polymerase (Invitrogen) and two reporter sequence-specific primers. The PCR products were fluorescently labeled by primer extension with 6-arboxyfluorescein (6-FAM) 5'-labeled reporter sequence-specific primer (2 min at 95 C, 20 s at 68 C and 10 min at 72 C) and these products were digested with 5U of HpaI (New England Biolabs) for 2h at 37 C. The fragments were purified using Qiaquick PCR columns (Qiagen), analyzed on an ABI 3130xL genetic analyzer (Applied Biosystems) with peak positions identified by using a set of X-rhodamine (ROX)-labeled MapMarker1000 molecular weight standards (BioVentures). The raw capillary electrophoresis data was processed using Attagraph software (Attagene).
`O=C(O)COc1cc(Cl)c(Cl)cc1Cl`: the call was inactive.
The entry for `COCC(=O)N(c1c(C)cccc1C)[C@H](C)C(=O)OC` is “inactive”; for `CCCCCCCCCCCCOS(=O)(=O)O` it is “inactive”; for `CN(C)CCN(C)C` it is “inactive”.
The result for `Fc1cccc(Cl)c1CCl` reads “inactive”; that for `Cc1c([N+](=O)[O-])c(C)c([N+](=O)[O-])c(C(C)(C)C)c1[N+](=O)[O-]`, “inactive”; that for `Cc1cc(SCc2sc(-c3ccc(C(F)(F)F)c(F)c3)nc2C)ccc1OCC(=O)O`, “inactive”.
The entry for `OC[C@@H](O)[C@H]1O[C@@H]2O[C@H](C(Cl)(Cl)Cl)O[C@@H]2[C@H]1O` is “inactive”; for `COc1ccccc1N` it is “inactive”.
With `Oc1c(Br)cc(Br)cc1Br`, the result was inactive.
Turning to `FC(F)OCC(F)(F)C(F)(F)F`, the call was inactive.
Consider `C[C@H]1C(=O)O[C@@H]2CCN3CC=C(COC(=O)[C@](C)(O)[C@]1(C)O)[C@H]23`, for which the call was inactive.
The entry for `O=c1[nH]c(=O)n(Cl)c(=O)n1Cl` is “inactive”.
The result for `OCC(c1ccc(Cl)cc1)c1ccc(Cl)cc1` reads “inactive”; that for `C=CC(F)(C(F)(F)F)C(F)(F)C(F)(F)F` (stereo not given), “inactive”; that for `C[As+](C)(C)CC(=O)[O-]`, “inactive”.
As for `C1CN2CCN1CC2`, the compound was called inactive.
The result for `Nc1ncn[nH]1` reads “inactive”; that for `C#C[C@]1(O)CC[C@H]2[C@@H]3CCC4=CC(=O)CC[C@]4(C)[C@H]3CC[C@@]21C`, “inactive”; that for `CC(C)(C1CCC(O)CC1)C1CCC(O)CC1` (stereo not given), “inactive”.
Consider `Clc1cccc(Cl)c1Cl`, for which the compound was classed as inactive.
As for `CC(F)(F)CC(F)(F)F`, the result was inactive.
The entry for `O=C(Cl)OCCOCCOC(=O)Cl` is “inactive”; for `C=C(C)C(=O)OCC(CC)CCCC` (stereo not given) it is “inactive”.
In the case of `CCOP(=S)(OCC)SCSc1cc(Cl)ccc1Cl`, the result was inactive.
In the case of `C[C@]12CC[C@@H](O)C[C@@H]1CC[C@@H]1[C@@H]2CC[C@]2(C)C(=O)CC[C@@H]12`, the compound was called inactive.
The result for `CCCCCCCCCCCCBr` reads “inactive”; that for `CC(C)N(C(=O)CCl)c1ccccc1`, “inactive”; that for `CCCCS(=O)(=O)Cl`, “inactive”.
The result for `CNC(=O)CSP(=O)(OC)OC` reads “inactive”; that for `O=C(O)CC(O)(CC(=O)O)C(=O)O`, “inactive”; that for `C=C(C)C(=O)OCCCCOC(=O)C(=C)C`, “inactive”.
The result for `OC(Cc1ccccc1Cl)(Cn1cncn1)C1(Cl)CC1` (stereo not given) reads “inactive”; that for `N#Cc1ccccc1N`, “inactive”; that for `O=NN1CCCCCC1`, “inactive”.
In the case of `N#CCCC(Br)(C#N)CBr` (stereo not given), the compound was classed as inactive.
As to `Cc1cc(C)cc(C)c1`, the outcome was inactive.
The entry for `ClCc1ccccc1CCl` is “inactive”.
Turning to `[F][Sn]([c]1ccccc1)([c]1ccccc1)[c]1ccccc1`, the compound was classed as inactive.
Turning to `O=NN1CCCCCCC1`, the compound was classed as inactive.
